The nature of assay [1]: qHTS assay to identify small molecule agonists of the peroxisome proliferator-activated receptor delta (PPARd) signaling pathway - cell viability counter screen (AID 743211; active = well fitted curve in the direction sought with a large enough effect in the repeat runs; an effect the other way counts as inactive or inconclusive; note: % is set by controls: 0 for no effect and ±100 for the full control effect; nearly all actives have a fitted effect of over 55% in size). The method in brief: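 Viability of GeneBLAzer PPARd UAS-bla HEK293H cells was assessed after 17 h compound incubation at 37C, using CellTiter-Glo reagent added after the reporter read and luminescence recorded 30 min later.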

In assay [2] the target is Peroxisome proliferator-activated receptor delta (Homo sapiens) (UniProt Q03181). The experiment in a line: qHTS assay to identify small molecule agonists of the peroxisome proliferator-activated receptor delta (PPARd) signaling pathway (AID 743212).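 Note: HEK293H cells with PPARd UAS beta-lactamase reporter GeneBLAzer system; % is set by controls: 0 for no effect and ±100 for the full control effect.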 The method in brief:
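Beta-lactamase reporter read by fluorescence (LiveBLAzer B/G FRET, 2 h, room temperature). Test agents, in DMSO, incubated at 37 C with PPARd-bla HEK293H cells.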

Assay [3] can be described thus: qHTS assay to identify small molecule antagonists of the peroxisome proliferator-activated receptor delta (PPARd) signaling pathway - cell viability counter screen (AID 743213; active = well fitted curve in the direction sought with a large enough effect in the repeat runs; an effect the other way counts as inactive or inconclusive; note: % is set by controls: 0 for no effect and ±100 for the full control effect; nearly all actives have a fitted effect of over 50% in size). The method in brief:
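Viability counter-screen, qHTS format: PPARd-bla HEK293H, L165041 300 nM final, 17 h compound exposure at 37 C, CellTiter-Glo luminescence after 30 min RT.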

Assay [4] concerns the target Peroxisome proliferator-activated receptor delta (Homo sapiens) (UniProt Q03181). The experiment in a line: qHTS assay to identify small molecule antagonists of the peroxisome proliferator-activated receptor delta (PPARd) signaling pathway (AID 743215; active = well fitted inhibition curve with a large enough effect in the signal ratio in the repeat runs, not every such curve was filed as active; the % refers to the signal ratio;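 note: cells stimulated with agonist L165041 at 300 nM final during compound exposure; series mostly up to about 62 µM; % is set by controls: 0 for no effect and ±100 for the full control effect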). The gist of the method:
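Agonist L165041 (300 nM final) added with compound to PPARd-bla HEK293H UAS-bla reporter cells; 17 h incubation at 37 C. Read-out: LiveBLAzer FRET substrate, 2 h at room temperature, fluorescence intensity.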

Assay [5] is described as follows: qHTS assay to identify small molecule agonists of the farnesoid-X-receptor (FXR) signaling pathway - cell viability counter screen (AID 743218; active = well fitted curve in the direction sought with a large enough effect in the repeat runs; an effect the other way counts as inactive or inconclusive; note: nearly all actives have a fitted effect of over 45% in size; note: potency is the fitted concentration of half-maximal effect). The method in brief: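 Viability counter screen in the same wells: CellTiter-Glo luminescence, 30 min room-temperature incubation, measured after the beta-lactamase read. Cells were GeneBLAzer FXR-UAS-bla HEK 293T, compound-treated 16 h at 37C.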

A short description of assay [6]: qHTS assay to identify small molecule antagonists of the farnesoid-X-receptor (FXR) signaling pathway - cell viability counter screen (AID 743221; active = well fitted cell-killing curve with a large enough effect in the repeat runs, not every such curve was filed as active; note: % is set by controls: 0 for no effect and ±100 for the full control effect; nearly all actives have a fitted effect of over 50% in size). The method in brief:
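Quantitative HTS of the Tox21 10K library run in parallel with the beta-lactamase reporter read. HEK 293T cells carrying a UAS-driven bla reporter got compound and 50 uM CDCA (final) for 16 h; ATP-based luminescence followed.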

The target in assay [7] is Vitamin D3 receptor (Homo sapiens) (UniProt P11473). The assay can be described thus: qHTS assay to identify small molecule agonists of the vitamin D receptor (VDR) signaling pathway (AID 743222). Note: % is set by controls: 0 for no effect and ±100 for the full control effect. The method in brief:
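Agonist mode, beta-lactamase reporter: fluorescence from LiveBLAzer B/G FRET substrate (2 h, room temperature) read after 16 h compound treatment at 37 C of VDR-bla cells, which were pre-incubated 4 h after seeding.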

The target is the same in assay [8]. The experiment in a line: qHTS assay to identify small molecule antagonists of the vitamin D receptor (VDR) signaling pathway (AID 743223; active = well fitted inhibition curve with a large enough effect in the signal ratio in the repeat runs, not every such curve was filed as active; the % refers to the signal ratio; note: % is set by controls: 0 for no effect and ±100 for the full control effect). The method in brief:
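Fluorescence from LiveBLAzer B/G FRET substrate, read after 2 h at room temperature, reflects beta-lactamase reporter activity in VDR-bla cells treated 16 h at 37C with compounds and agonist 1alpha,25-dihydroxyvitamin D3 (3 nM final).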

Assay [9] in a line: qHTS assay to identify small molecule agonists of the vitamin D receptor (VDR) signaling pathway - cell viability counter screen (AID 743224; active = well fitted curve in the direction sought with a large enough effect in the repeat runs; an effect the other way counts as inactive or inconclusive; note: nearly all actives have a fitted effect of over 50% in size; note: potency is the fitted concentration of half-maximal effect). The gist of the method: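 Counter screen run in the same wells as the VDR-bla reporter assay: CellTiter-Glo luminescence, 30 min at room temperature, after 16 h compound treatment at 37C of cells pre-plated for 4 h.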
Assay [10] in a line: qHTS assay to identify small molecule antagonists of the vitamin D receptor (VDR) signaling pathway - cell viability counter screen (AID 743225; active = well fitted curve in the direction sought with a large enough effect in the repeat runs; an effect the other way counts as inactive or inconclusive; note: nearly all actives have a fitted effect of over 50% in size; note: potency is the fitted concentration of half-maximal effect). The method in brief: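 Cells (VDR-UAS-bla HEK 293T) are plated, rested 4 h at 37C, dosed with compound and 3 nM final 1-alpha,25-dihydroxy vitamin D3, and incubated 16 h. Viability is taken from CellTiter-Glo luminescence in the reporter wells.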

Assay [11] in a line: qHTS assay to identify small molecule agonists of the NFkB signaling pathway - cell viability counter screen (AID 1159515). Note: nearly all actives have a fitted effect of over 55% in size. Note: potency is the fitted concentration of half-maximal effect. The gist of the method: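 Read by CellTiter-Glo luminescence (30 min, room temperature) in the wells also used for the beta-lactamase FRET read. ME-180 NFkB-bla cells at 2,000 per well were plated overnight, then exposed to compound for 5 hr at 37 C.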

The nature of assay [12]: qHTS assay to identify small molecule agonists of the endoplasmic reticulum stress response signaling pathway (AID 1159516; active = well fitted activation curve with a large enough effect in the signal ratio in the repeat runs, not every such curve was filed as active; the % refers to the signal ratio; note: % is set by controls: 0 for no effect and ±100 for the full control effect). The method in brief: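 Ratiometric FRET readout (405 nm excitation; 460 and 530 nm emission) of a beta-lactamase gene driven by the ER stress response element, after 2 hr substrate loading. HeLa ESRE-bla cells were seeded overnight and treated with compounds for only 5 hr at 37 C.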

The nature of assay [13]: qHTS assay to identify small molecule antagonists of the retinoid-related orphan receptor gamma (ROR-gamma) signaling pathway - cell viability counter screen (AID 1159520; active = well fitted curve in the direction sought with a large enough effect in the repeat runs; an effect the other way counts as inactive or inconclusive). The gist of the method: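 Tet-on ROR gamma CHO cells (1,000/well) were plated 4 hr, given compounds in DMSO for 2 hr at 37 C, then induced with 1 uM final doxycycline for 16 hr. Viability was read as ATP by CellTiter-Glo luminescence after 30 min.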

Assay [14] can be described thus: qHTS assay to identify small molecule agonists of the AP-1 signaling pathway - cell viability counter screen (AID 1159525). Note: nearly all actives have a fitted effect of over 55% in size. The gist of the method: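 Each titration point was normalised to DMSO and tetra n-octyl ammonium bromide controls. The read was Cell Titer Glo luminescence after 30 min at RT, following 5 h compound exposure of ME-180 AP-1-bla cells at 37 °C.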

Assay [15] can be described thus: qHTS assay to identify small molecule agonists of the AP-1 signaling pathway (AID 1159526). Note: potency is the fitted concentration of half-maximal effect.
Assay [16] addresses Retinoic acid receptor RXR-alpha (Homo sapiens) (UniProt P19793). The experiment in a line: qHTS assay to identify small molecule agonists of the RXR signaling pathway (AID 1159527). Note: % is set by controls: 0 for no effect and ±100 for the full control effect; nearly all actives have a fitted effect of over 35% in size. The method in brief:
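qHTS of the Tox21 10K library in GeneBLAzer RXR-alpha HEK 293T cells carrying a beta-lactamase reporter […]; 16 hr treatment, 9-cis retinoic acid as agonist control, FRET read-out.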

In assay [17] the target is Bile acid receptor (Homo sapiens) (UniProt Q96RI1). The experiment in a line: qHTS assay to identify small molecule antagonists of the farnesoid-X-receptor (FXR) signaling pathway (AID 743217; active = well fitted inhibition curve with a large enough effect in the signal ratio in the repeat runs, not every such curve was filed as active; the % refers to the signal ratio; note: % is set by controls: 0 for no effect and ±100 for the full control effect). The method in brief:
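Antagonist mode: chenodeoxycholic acid at 50 uM final stimulates a UAS-driven beta-lactamase reporter in HEK 293T FXR-bla cells during 16 h, 37C compound exposure. Read-out is FRET substrate fluorescence after 2 h at room temperature.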

Assay [18] has the same target. The experiment in a line: qHTS assay to identify small molecule agonists of the farnesoid-X-receptor (FXR) signaling pathway (AID 743220; active = well fitted activation curve with a large enough effect in the signal ratio in the repeat runs, not every such curve was filed as active; the % refers to the signal ratio; note: % is set by controls: 0 for no effect and ±100 for the full control effect). The gist of the method:
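FXR-UAS-bla HEK 293T cells carrying a UAS-driven beta-lactamase reporter were plated for 5 h at 37C/5% CO2, then exposed to DMSO-dissolved Tox21 10K compounds for 16 h at 37C. A LiveBLAzer B/G FRET substrate was loaded for 2 h at room temperature before fluorescence reading.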

The target in assay [19] is Nuclear receptor ROR-gamma (Homo sapiens) (UniProt P51449). The assay can be described thus: qHTS assay to identify small molecule antagonists of the retinoid-related orphan receptor gamma (ROR-gamma) signaling pathway (AID 1159521; active = well fitted curve in the direction sought with a large enough effect in the repeat runs; an effect the other way counts as inactive or inconclusive). The method in brief: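 RORγ antagonism is scored from reduced reporter luminescence in Tet-on CHO cells. Induction used 1 uM final doxycycline hyclate for 16 h at 37 C, following a 2 h compound exposure.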

Records with an inconclusive call do not appear. Unmarked numbers belong to inactive results. Calls of active or inactive are those of the source. Unless noted, calls come from the whole dose curve.

Chain of Peroxisome proliferator-activated receptor delta (Homo sapiens) (Q03181 whole entry, looked up): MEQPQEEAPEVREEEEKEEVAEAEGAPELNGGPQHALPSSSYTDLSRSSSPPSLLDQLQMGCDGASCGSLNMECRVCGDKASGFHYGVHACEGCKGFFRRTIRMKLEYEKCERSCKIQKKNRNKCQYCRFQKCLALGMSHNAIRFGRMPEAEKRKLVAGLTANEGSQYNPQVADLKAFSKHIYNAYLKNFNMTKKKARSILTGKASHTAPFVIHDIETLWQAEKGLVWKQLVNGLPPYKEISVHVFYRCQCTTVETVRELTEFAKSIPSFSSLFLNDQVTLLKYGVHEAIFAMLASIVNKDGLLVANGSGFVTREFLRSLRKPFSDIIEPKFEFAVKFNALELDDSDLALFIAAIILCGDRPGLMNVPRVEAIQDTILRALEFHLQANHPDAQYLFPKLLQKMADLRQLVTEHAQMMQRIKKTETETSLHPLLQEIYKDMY
Chain of Retinoic acid receptor RXR-alpha (Homo sapiens) (P19793 whole entry, looked up): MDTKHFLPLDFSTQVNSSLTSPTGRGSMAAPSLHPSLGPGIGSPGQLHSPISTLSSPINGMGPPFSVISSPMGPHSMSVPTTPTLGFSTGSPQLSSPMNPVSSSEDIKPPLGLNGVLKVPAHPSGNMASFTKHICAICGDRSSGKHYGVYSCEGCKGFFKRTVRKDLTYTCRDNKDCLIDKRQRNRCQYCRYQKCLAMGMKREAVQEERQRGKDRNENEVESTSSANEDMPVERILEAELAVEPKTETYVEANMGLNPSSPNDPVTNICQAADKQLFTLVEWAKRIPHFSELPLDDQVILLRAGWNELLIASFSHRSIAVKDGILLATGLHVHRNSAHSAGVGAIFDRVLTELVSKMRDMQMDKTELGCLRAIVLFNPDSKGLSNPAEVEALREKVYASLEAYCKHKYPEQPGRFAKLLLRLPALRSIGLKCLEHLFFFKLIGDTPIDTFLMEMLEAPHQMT
Chain of Bile acid receptor (Homo sapiens) (Q96RI1 whole entry, looked up): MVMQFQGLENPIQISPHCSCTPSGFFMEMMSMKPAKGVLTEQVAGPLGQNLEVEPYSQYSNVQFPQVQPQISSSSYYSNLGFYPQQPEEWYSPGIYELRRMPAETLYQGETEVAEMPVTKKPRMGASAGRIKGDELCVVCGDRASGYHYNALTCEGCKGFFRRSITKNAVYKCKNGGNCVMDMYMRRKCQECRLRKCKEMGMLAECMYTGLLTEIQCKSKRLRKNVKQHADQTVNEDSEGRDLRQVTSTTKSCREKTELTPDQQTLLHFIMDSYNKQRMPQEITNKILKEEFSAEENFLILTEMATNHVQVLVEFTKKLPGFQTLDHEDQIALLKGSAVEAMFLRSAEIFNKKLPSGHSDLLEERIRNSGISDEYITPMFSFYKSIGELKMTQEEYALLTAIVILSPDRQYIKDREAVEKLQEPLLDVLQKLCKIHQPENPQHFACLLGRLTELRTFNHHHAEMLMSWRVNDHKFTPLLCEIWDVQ
Chain of Vitamin D3 receptor (Homo sapiens) (P11473 whole entry, looked up): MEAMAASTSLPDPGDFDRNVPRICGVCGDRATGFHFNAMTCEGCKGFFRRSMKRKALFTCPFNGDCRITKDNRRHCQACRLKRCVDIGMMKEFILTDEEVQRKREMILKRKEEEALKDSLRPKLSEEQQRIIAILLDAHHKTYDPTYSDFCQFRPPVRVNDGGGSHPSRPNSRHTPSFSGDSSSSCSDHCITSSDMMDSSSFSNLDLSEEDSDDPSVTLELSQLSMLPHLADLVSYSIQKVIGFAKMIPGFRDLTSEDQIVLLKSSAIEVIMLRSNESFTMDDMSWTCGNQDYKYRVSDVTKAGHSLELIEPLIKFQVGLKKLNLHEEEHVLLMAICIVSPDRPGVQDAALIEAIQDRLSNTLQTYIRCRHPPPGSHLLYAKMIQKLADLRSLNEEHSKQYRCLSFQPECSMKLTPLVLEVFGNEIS

For `Cc1cccc2cccnc12`, the Potency entry in [1], in assay [2], in [3], in [4], in assay [5] and in assay [6] was “inactive” in each case. Also, the Potency result in assay [7], in assay [8], in [9], in [10], in assay [11] and in [12] was “inactive” each time. The Potency entry in assay [13], in assay [14], in assay [15] and in assay [16] was “inactive” in each case.

For `Cc1ccc(-c2ccccc2)cc1`, the Potency result in assay [1], in assay [2], in assay [3], in assay [4], in assay [5] and in assay [6] was “inactive” throughout. Besides, the Potency entry in assay [9], in [11], in assay [12], in assay [13], in assay [14] and in [15] was “inactive” throughout. The Potency entry in assay [16] is “inactive”.

Regarding `COc1cccc(OC)c1C(=O)O`, the Potency result in assay [1], in assay [3], in assay [5], in [6], in assay [7] and in [9] was “inactive” in each case. Moreover, the Potency entry in [10], in [11], in [12], in assay [13], in [14] and in assay [15] was “inactive” in each case. Further, the Potency entry in assay [16] was “inactive”.

Take `OCCN1CCN(CCCN2c3ccccc3Sc3ccc(C(F)(F)F)cc32)CC1`: the Potency entry in assay [2], in assay [17], in [18], in assay [11], in assay [12] and in assay [13] was “inactive” throughout. Besides, the Potency result in assay [14] was “inactive”. Further, the Potency was 29.8 µM (active) in assay [5] and 23.9 µM (active) in [10].

Turning to `C[C@H]1NCc2cc(-c3ccc4c(=O)c(C(=O)O)cn(C5CC5)c4c3OC(F)F)ccc21`, the Potency result in assay [1], in assay [2], in [4], in assay [5], in assay [6] and in [7] was “inactive” in each case. The Potency result in assay [8], in assay [9], in assay [10], in assay [11] and in assay [12] was “inactive” each time. For the same compound, in [13], the activity, negative = cytotoxicity is -17.1% [at 19 µM]. The viability change, negative = cytotoxic in assay [14] is 1.98% [at 15.8 µM]. Also, the figures for the activation in assay [15] and in assay [16] were -2.94% [at 15.8 µM] and -4.06% [at 15.8 µM], respectively.

As to `CCCCCc1ccc(Cl)cc1`, the Potency entry in assay [1], in assay [2], in assay [3], in assay [4], in assay [17] and in assay [5] was “inactive” in each case. Also, the Potency entry in [18], in assay [6], in assay [7], in assay [9], in assay [10] and in assay [11] was “inactive” each time. In addition, the Potency entry in assay [12], in [19], in [14], in assay [15] and in assay [16] was “inactive” each time.

`CC(C)(C)C1CCC(=O)CC1`: the Potency entry in [2], in assay [17], in assay [5], in assay [6], in assay [8] and in [10] was “inactive” throughout. Moreover, the Potency entry in [12], in assay [19] and in assay [14] was “inactive” each time. For the same compound, the Potency in assay [9] is 49 µM (active); in assay [11], 54.9 µM (active).

Consider `CCN(CC)c1ccc2c(-c3ccc(S(=O)(=O)O)cc3S(=O)(=O)[O-])c3ccc(=[N+](CC)CC)cc-3oc2c1`, for which the Potency entry in assay [2], in assay [4], in assay [17], in assay [5], in [18] and in [7] was “inactive” in each case. For the same compound, the Potency result in [8], in [11], in [12], in assay [15] and in [16] was “inactive” in each case.

On to `S=c1nccc[nH]1`, for which the Potency result in [2], in assay [3], in [4], in assay [17], in assay [5] and in assay [18] was “inactive” throughout. Moreover, the Potency result in assay [6], in assay [9], in assay [10], in assay [11], in assay [12] and in assay [14] was “inactive” each time. In addition, the Potency entry in [16] is “inactive”. The Potency in assay [15] was 49.1 µM (active).

Regarding `O=[N+]([O-])c1cccc(C(F)(F)F)c1`, the Potency result in assay [1], in assay [2], in [3], in assay [4], in [5] and in assay [7] was “inactive” throughout. The Potency entry in assay [8], in [9], in [10], in assay [11], in assay [12] and in [19] was “inactive” throughout. Further, the Potency result in assay [14], in assay [15] and in assay [16] was “inactive” in each case.

Source of the values: PubChem BioAssay (Tox21).
